Experimental data taken from PubChem BioAssay (NCATS).
Results filed as inconclusive are left out. Active and inactive are the calls of the source. Unless noted, the call rests on the fitted dose curve; in most records, active means well fitted curve in the direction sought with a large enough effect; inconclusive means small, poorly fitted or top-dose-only effect, or another doubt; inactive means no such curve, though single readings can be large; an effect the other way counts as inactive or inconclusive.

Tests used:
[1] = target: Voltage-gated inwardly rectifying potassium channel KCNH2 (Homo sapiens) (UniProt Q12809); experiment: qHTS Assay for Small Molecule Inhibitors of the Human hERG Channel Activity (AID 588834);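 further: top concentration of the series differs between compounds; lower thallium flux fluorescence means stronger hERG block; nearly all actives have a fitted effect of over 50% in size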
Sequence of Voltage-gated inwardly rectifying potassium channel KCNH2 (Homo sapiens) (Q12809 whole entry, looked up): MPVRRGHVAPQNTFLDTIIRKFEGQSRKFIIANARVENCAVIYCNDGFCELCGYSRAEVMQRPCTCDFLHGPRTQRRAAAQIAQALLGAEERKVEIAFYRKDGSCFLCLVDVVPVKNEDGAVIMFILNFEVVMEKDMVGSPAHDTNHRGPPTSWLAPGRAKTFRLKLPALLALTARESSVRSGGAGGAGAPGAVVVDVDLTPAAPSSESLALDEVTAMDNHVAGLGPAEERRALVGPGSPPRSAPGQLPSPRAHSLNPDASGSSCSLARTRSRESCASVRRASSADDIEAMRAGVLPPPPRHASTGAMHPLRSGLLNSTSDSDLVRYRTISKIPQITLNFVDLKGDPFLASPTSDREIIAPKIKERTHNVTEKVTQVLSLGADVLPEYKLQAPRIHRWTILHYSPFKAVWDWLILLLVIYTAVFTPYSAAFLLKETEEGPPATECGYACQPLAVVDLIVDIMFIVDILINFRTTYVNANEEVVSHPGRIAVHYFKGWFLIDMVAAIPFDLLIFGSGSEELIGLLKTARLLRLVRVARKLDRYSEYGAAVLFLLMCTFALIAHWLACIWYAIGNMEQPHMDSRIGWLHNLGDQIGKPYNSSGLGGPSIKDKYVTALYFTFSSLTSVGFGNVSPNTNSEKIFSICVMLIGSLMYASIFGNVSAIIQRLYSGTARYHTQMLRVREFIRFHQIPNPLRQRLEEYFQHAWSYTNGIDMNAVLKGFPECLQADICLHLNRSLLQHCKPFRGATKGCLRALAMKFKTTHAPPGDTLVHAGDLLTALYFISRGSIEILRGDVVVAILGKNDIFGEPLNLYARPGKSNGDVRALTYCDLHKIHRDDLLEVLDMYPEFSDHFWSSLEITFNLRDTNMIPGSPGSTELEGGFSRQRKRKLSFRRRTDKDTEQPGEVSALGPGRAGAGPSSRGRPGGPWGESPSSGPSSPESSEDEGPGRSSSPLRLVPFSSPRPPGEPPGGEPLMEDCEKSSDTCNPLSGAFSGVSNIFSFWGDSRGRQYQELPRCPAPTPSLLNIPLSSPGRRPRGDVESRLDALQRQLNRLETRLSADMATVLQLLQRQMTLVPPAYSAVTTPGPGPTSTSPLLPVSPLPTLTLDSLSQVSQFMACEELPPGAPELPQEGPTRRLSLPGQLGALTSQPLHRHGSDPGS
In short: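 Concentration-response qHTS measuring drop in thallium-sensitive dye signal. U2OS cells carrying BacMam hERG; compound exposure ~10 min, then stimulation buffer and 2 min read at 1 sec intervals.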

[2] = S16 Schwann cell viability assay (CellTiter-Glo assay) (AID 624031);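 further: cellular ATP luminescence as a viability measure; series mostly up to about 58 µM; nearly all actives have a fitted effect of over 70% in size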
In short: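 This viability control uses native rat S16 Schwann cells grown in DMEM plus 10% FBS. After a 24 h compound treatment at 37 °C, CellTiter-Glo luminescence reports ATP content, scaled against DMSO-treated and cell-free wells.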

[3] = S16 Schwann cell PMP22 intronic element firefly luciferase assay (AID 624032); further: nearly all actives have a fitted effect of over 30% in size; further: potency means the concentration at half of the fitted maximal effect
In short: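 Rat S16 Schwann cells stably carrying a PMP22 intronic element-driven Fluc reporter were seeded overnight, then exposed to compounds for 24 h at 37 °C. Luminescence was normalized to PTC124 (positive control) and DMSO (0% activity).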

[4] = S16 Schwann cell PMP22 intronic element beta-lactamase assay (AID 624044; calls by dose curve; further: nearly all actives have a fitted effect of over 15% in size)
In short: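 Rat S16 Schwann cells with beta-Lac driven by a PMP22 intronic element, compound-treated 24 h at 37 °C. LiveBLAzer FRET B/G read: 460 nm normalized to potassium clavulanate vs DMSO; 535 nm FRET as viability; concentration-effect curves classified.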

[5] = qHTS of Trypanosoma Brucei Inhibitors: LOPAC Validation (AID 624147)
In short: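 Screened from lowest to highest concentration, compounds were pinned into TbPYK/substrate mixtures, and ADP (130 uM final) was added. Plates sat at room temperature for 45 min prior to Kinase-Glo Plus detection by luminescence.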

[6] = target: Glucagon-like peptide 1 receptor (Homo sapiens) (UniProt P43220); experiment: qHTS of GLP-1 Receptor Agonists: LOPAC Validation (AID 624148);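 further: higher luminescence signal means agonism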
Sequence of Glucagon-like peptide 1 receptor (Homo sapiens) (P43220 whole entry, looked up): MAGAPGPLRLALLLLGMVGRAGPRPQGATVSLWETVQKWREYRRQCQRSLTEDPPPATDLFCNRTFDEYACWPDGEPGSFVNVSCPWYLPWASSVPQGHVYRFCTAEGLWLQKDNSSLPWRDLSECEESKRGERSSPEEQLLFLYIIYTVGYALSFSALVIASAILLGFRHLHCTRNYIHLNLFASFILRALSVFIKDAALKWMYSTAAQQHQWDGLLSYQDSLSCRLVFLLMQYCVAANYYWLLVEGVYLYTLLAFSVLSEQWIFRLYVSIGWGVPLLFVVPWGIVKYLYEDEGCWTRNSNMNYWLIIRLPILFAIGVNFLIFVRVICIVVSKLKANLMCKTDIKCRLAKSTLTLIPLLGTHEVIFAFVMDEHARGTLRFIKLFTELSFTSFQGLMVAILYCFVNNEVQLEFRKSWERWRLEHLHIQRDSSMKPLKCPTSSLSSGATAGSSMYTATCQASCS
In short: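 HEK293 cells stably co-expressing a cAMP-responsive luciferase reporter and a hypersensitive GLP-1R were plated 12 h at 37 °C and exposed to compounds for 4-6 hr at 37 °C, 5% CO2. Luminescence was read 12 min after adding detection reagent.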

[7] = Cytotoxicity counterscreen for NFkB agonists and antagonists (AID 624476);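 further: cells exposed to compound for 48 hours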
[8] = qHTS Assay for Identification of Small Molecule Agonists for NFkB Signaling Pathway. (AID 624478)
In short: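 NFkB-bla ME-180 cells carry a beta-lactamase reporter. They received compound plus TNF alpha at 10 pM final (its EC50) for 5 h at 37 C. Reporter activity was read as 460/530 nm emission ratio after 2 h LiveBLAzer substrate loading.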

[9] = target: Glutaminase kidney isoform, mitochondrial (Homo sapiens) (UniProt O94925); experiment: qHTS for Inhibitors of Glutaminase (GLS): LOPAC Validation (AID 624146);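 further: glutamate product detected by oxidase and peroxidase coupled Amplex red fluorescence gain; series mostly up to about 46 µM; nearly all actives have a fitted effect of over 60% in size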
Sequence of Glutaminase kidney isoform, mitochondrial (Homo sapiens) (O94925 whole entry, looked up, canonical isoform): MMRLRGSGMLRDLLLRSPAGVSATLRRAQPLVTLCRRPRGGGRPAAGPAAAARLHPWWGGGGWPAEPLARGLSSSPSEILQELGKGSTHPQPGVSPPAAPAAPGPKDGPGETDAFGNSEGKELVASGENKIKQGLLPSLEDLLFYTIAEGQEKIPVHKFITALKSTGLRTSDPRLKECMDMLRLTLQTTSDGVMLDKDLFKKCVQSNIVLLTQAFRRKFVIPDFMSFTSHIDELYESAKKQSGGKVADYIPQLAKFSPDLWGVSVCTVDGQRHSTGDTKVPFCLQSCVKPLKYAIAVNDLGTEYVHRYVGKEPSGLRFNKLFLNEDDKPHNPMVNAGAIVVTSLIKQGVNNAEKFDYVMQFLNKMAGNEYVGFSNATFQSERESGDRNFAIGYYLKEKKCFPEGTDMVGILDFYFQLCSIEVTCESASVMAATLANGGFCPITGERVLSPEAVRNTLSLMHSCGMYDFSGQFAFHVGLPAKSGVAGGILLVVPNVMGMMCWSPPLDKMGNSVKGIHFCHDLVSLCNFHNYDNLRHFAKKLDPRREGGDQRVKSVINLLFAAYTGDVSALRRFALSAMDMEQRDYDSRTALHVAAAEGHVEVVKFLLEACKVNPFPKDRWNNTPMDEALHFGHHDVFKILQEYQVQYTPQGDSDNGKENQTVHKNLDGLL
In short: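 Coupled fluorescence readout: glutamate oxidase/HRP/Amplex Red detect glutamate formed by hKGA from L-glutamine (1 mM solution added). Buffer 45 mM KH2PO4 pH 8.2, 0.02% Tween-20; reads at t0 and 30 min RT.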

[10] = qHTS of Nrf2 Activators: LOPAC Validation (AID 624149)
In short: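 AREc32_Fluc cells, 1000/well in OPTI-MEM with 5% FBS, grown overnight, then exposed to compounds for 24 hr at 37 deg C, 5% CO2. ARE-driven firefly luciferase read by Steady-Glo luminescence after 30 min at RT.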

[11] = target: Luciferin 4-monooxygenase (Photinus pyralis) (UniProt P08659); experiment: Biochemical firefly luciferase enzyme assay for NPC (AID 624030);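 further: purified P. pyralis luciferase at 10 nM with luciferin and ATP substrate; series mostly up to about 59 µM; nearly all actives have a fitted effect of over 70% in size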
Sequence of Luciferin 4-monooxygenase (Photinus pyralis) (P08659 whole entry, looked up): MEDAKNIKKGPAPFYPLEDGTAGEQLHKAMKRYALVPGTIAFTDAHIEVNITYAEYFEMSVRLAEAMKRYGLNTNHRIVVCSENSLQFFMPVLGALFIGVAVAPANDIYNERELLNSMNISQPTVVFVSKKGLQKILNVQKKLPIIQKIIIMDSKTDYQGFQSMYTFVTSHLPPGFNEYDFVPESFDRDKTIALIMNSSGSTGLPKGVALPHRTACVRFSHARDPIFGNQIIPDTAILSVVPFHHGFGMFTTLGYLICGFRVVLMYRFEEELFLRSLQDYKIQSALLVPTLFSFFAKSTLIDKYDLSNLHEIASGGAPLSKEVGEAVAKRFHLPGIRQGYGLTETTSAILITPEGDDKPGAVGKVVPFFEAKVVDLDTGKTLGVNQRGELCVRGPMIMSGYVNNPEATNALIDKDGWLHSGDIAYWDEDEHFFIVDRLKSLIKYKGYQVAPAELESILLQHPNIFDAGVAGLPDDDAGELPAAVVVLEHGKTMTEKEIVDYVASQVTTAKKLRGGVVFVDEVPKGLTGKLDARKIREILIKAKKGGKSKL
In short: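 Counter-screen for direct inhibition of the luciferase enzyme by approved-drug library compounds, run at 10 nM enzyme in 50 mM Tris acetate (final). Luminescence was read within 5 min of enzyme-buffer addition and normalized to PTC124 versus DMSO (0%).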

[12] = HTS Assay for Allosteric Antagonists of the Human D2 Dopamine Receptor: Hit Validation in HTRF (AID 624455);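 further: stable D1 dopamine receptor cell line scored for blocking the D1 response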
In short: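 Hit validation in cells stably expressing the D1 dopamine receptor, run in HTRF format. Compounds were tested for their ability to inhibit the D1-mediated response.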

Measured: Potency

O=c1c(O)c(-c2ccc(O)c(O)c2)oc2cc(O)cc(O)c12
not listed: [9] | [10] | [11] | [12]
inactive: all other assays above

CN1C2CCC1CC(OC(=O)C(CO)c1ccccc1)C2 (stereo unspecified)
inactive: [9] | [5] | [10]

CCN1CCCC1CNC(=O)c1cc(S(=O)(=O)CC)c(N)cc1OC (stereo unspecified)
inactive: [11] | [9] | [5] | [6] | [10]

CN1CCC(=C2c3ccccc3CC(=O)c3sccc32)CC1
inactive: [11] | [5] | [6] | [10] | [12]

CN1CCN2c3ccccc3Cc3ccccc3C2C1 (stereo unspecified)
inactive: [11] | [2] | [3] | [4] | [9] | [6] | [10]

NC(CO)C(=O)NNCc1ccc(O)c(O)c1O (stereo unspecified)
inactive: [1] | [5] | [6] | [10]

CCCCc1oc2ccccc2c1C(=O)c1cc(I)c(OCCN(CC)CC)c(I)c1
active: [3] 28.7 µM
inactive: [11] | [9] | [5] | [6] | [10] | [12]

COc1ccccc1OCCNCC(O)COc1cccc2[nH]c3ccccc3c12 (stereo unspecified)
active: [3] 25.6 µM
inactive: [11] | [4] | [9] | [5] | [6] | [10]
